Test results from PubChem BioAssay (EPA / NIEHS).
The source made the active and inactive calls. Rule for the calls: active = hit-call score of the fitted dose curve at least 0.9, where 1 is the maximum; inactive = score below 0.9.

read-out: Matrix Metallopeptidase 9 (MMP9), MMP9 (gene 4318); assay: BSK_BF4T_MMP9: BioMAP Diversity Plus: BF4T Assay for Matrix Metallopeptidase 9 (MMP9) Biomarker Activity (AID 2284276); settings: primary human bronchial epithelial cells with fibroblasts
Method: BSK_BF4T is a cell-based, multiplexed-readout assay that uses bronchial epithelial cells and dermal fibroblasts, a human vascular primary cell, with measurements taken at 24 hours after chemical dosing in a microplate: 96-well plate.BSK_BF4T_MMP9 is an assay component measured in the BSK_BF4T assay. It measures MMP-9 antibody related to regulation of gene expression using ELISA technology.Data from the assay component BSK_BF4T_MMP9 was analyzed at the endpoint, BSK_BF4T_MMP9, in the positive analysis fitting direction relative to DMSO as the negative control and baseline of activity. Using a type of binding reporter, gain or loss-of-signal activity can be used to understand protein changes. To generalize the intended target to other relatable targets, this assay endpoint is annotated to the 'protease' intended target family, where the subfamily is 'matrix metalloproteinase'.
The levels of cell surface (or secreted, indicated by the prefix "s") biomarker endpoints were measured by ELISA. Overt cytotoxicity to cells in confluent adherent cultures (all systems other than the BT system) was assessed by measuring total protein levels using sulforhodamine B (SRB) staining in parallel cultures at the time of biomarker measurements, indicated as SRB endpoints. For proliferation assays for adherent cell types, individual cell types are cultured at sub-confluence and relative cell numbers quantified by SRB staining at time points optimized for each system (48 h: 3C and CASM3C systems; 72 h: BT and HDF3CGF systems; 96 h: SAg system). SRB was performed by staining cells with 0.1% SRB after fixation with 10% TCA and reading wells at 560 nm.Viability and proliferation of PBMC (T cells) was quantified by Alamar Blue reduction for the SAg and BT systems. For PBMC viability (referred to as PBMC Cytotoxicity within the assay endpoint names), cells were plated (75,000/well in a 96-well plate) and then chemical samples added for 1 h before addition of activators, SEB and TSST-1 (20 ng/mL final concentration each). Cells were incubated for 90 h. Then, Alamar Blue (20 uL/well) (Invitrogen, Cat DAL1100) was added for 6 h, and the plates were read with a fluorescence microplate reader at 546/580 nm (excitation/emission). For PBMC proliferation, cells were plated and activated as above but incubated for only 16 h prior to addition of Alamar Blue. Plates were read after 6 h.

Compound	outcome
OCC(F)(F)OC(F)(F)C(F)(F)OC(F)(F)C(F)(F)OC(F)(F)F	inactive
O=C(O)C=CC(F)(C(F)(F)F)C(F)(F)F	inactive
O=C(O)C(F)(F)OC(F)(F)C(F)(F)OC(F)(F)F	inactive
CC(O)C(F)(F)C(F)(F)F (centres undefined)	inactive
OCC(F)(F)OC(F)(F)C(F)(F)OC(F)(F)C(F)(F)OC(F)(F)CO	inactive
COC(=O)C(F)(F)C(F)(F)OC(F)(C(F)(F)F)C(F)(F)OC(F)=C(F)F (centres undefined)	inactive
OCC(F)(F)OC(F)(F)C(F)(F)OC(F)(F)CO	inactive
FC(F)(F)C(F)(C(F)(F)F)C(F)(F)C(F)(F)CC1CO1 (centres undefined)	inactive
O=C(O)C(F)(OC(F)(F)C(F)(F)C(F)(F)F)C(F)(F)F (centres undefined)	inactive
C=CC(=O)OCC(F)(F)C(F)F	inactive
O=C(O)C(F)(F)OC(F)(F)C(F)(F)OC(F)(F)C(=O)O	inactive
NC(=O)C(F)(F)C(F)(F)F	inactive
O=C(O)C(F)(F)C(F)(F)C(=O)O	inactive
O=S(=O)(F)C(F)(F)C(F)(F)C(F)(F)C(F)(F)C(F)(F)C(F)(F)C(F)(F)C(F)(F)F	inactive
